Results filed as inconclusive are left out. Calls of active or inactive are those of the source. Unless noted, calls come from the whole dose curve; as a rule, active = well fitted curve in the direction sought with a large enough effect in the repeat runs; inconclusive = weak or mixed curves; inactive = no such curve, though single readings can be large; an effect the other way counts as inactive or inconclusive.
Assays:
[1] = qHTS assay to identify small molecule antagonists of the estrogen receptor beta (ER-beta) signaling pathway - cell viability counter screen (AID 1259382);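 note: HEK293T cells carrying ER-beta-UAS-bla reporter stimulated with estradiol; series mostly up to about 92 µM; nearly all actives have a fitted effect of over 55% in size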
In short: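 HEK293T ER-beta-UAS-bla, 2% charcoal-stripped FBS; compounds + 1nM E2 16 hr 37C; CellTiter-Glo luminescence, 30 min RT.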

[2] = biological target: Estrogen receptor (Homo sapiens) (UniProt P03372); assay: qHTS assay to identify small molecule agonists of the estrogen receptor alpha (ER-alpha) signaling pathway in the presence of an antagonist (AID 1259383; calls by dose curve; note: top concentration of the series differs between compounds; nearly all actives have a fitted effect of over 15% in size)
In short: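 ER-alpha agonism measured under antagonist challenge: 10.0nM ICI-182,780 (final) plus compound, 15 concentrations, 22hr, VM7Luc4E2 ERE-luciferase cells. Read by luminescence.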

[3] = qHTS assay to identify small molecule agonists or antagonists of the thyroid stimulating hormone receptor (TSHR) signaling pathway - wild type cell line counter screen (AID 1259384; calls by dose curve)
In short: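 Wild-type Hek293 cells, 800/well, 18 h at 37C, then compound with Ro20-1724 for 30 min RT. cAMP by HTRF (cAMP-d2/anti-cAMP cryptate), 1 h RT, fluorescence read. 15 concentrations, triplicates.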

[4] = biological target: Thyrotropin receptor (Homo sapiens) (UniProt P16473); assay: qHTS assay to identify small molecule antagonists of the thyroid stimulating hormone receptor (TSHR) signaling pathway (AID 1259385; calls by dose curve; note: nearly all actives have a fitted effect of over 20% in size)
In short: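 TSHR-HEK293 cells (800/well) plated 18 h, then compounds with Ro20-1724 and TSH at 1.5 ng/mL final, 30 min at room temperature. cAMP quantified by HTRF (cAMP-d2/anti-cAMP-cryptate, 1 h); 15 concentrations in triplicate.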

[5] = qHTS assay to identify small molecule agonists of the estrogen receptor alpha (ER-alpha) signaling pathway in the presence of an antagonist - cell viability counter screen (AID 1259386);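 note: series mostly up to about 92 µM; cells exposed to compounds for 22 h at 37 °C before the viability read; nearly all actives have a fitted effect of over 30% in size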
In short: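 Steps: 5-day stripped-FBS culture; seed and incubate 24hr; add ICI-182,780 (10.0nM final); pin 15-point compound titration; incubate 22hr at 37C; add CellTiter-Fluor at 21hr; read fluorescence.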

[6] = biological target: Progesterone receptor (Homo sapiens) (UniProt P06401); assay: qHTS assay to identify small molecule agonists of the progesterone receptor (PR) signaling pathway (AID 1346784; calls by dose curve; note: nearly all actives have a fitted effect of over 30% in size)
In short: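 Seed PR-UAS-bla HEK 293T cells (2% charcoal-stripped FBS), incubate 6 hr at 37C; add compounds in DMSO, 16 hr at 37C; add LiveBLAzer B/G substrate, 2 hr RT; read fluorescence intensity.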

[7] = biological target: Progesterone receptor (Homo sapiens) (UniProt P06401); assay: qHTS assay to identify small molecule antagonists of the progesterone receptor (PR) signaling pathway (AID 1346795; active = well fitted inhibition curve with a large enough effect in the signal ratio in the repeat runs, not every such curve was filed as active; the % refers to the signal ratio)
In short: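 Screening used a GripTite HEK293T line with PR-responsive UAS-beta-lactamase. Cells were challenged with compound in the presence of 1 nM R5020 final for 16 hr at 37C; B/G FRET substrate, 2 hr room temperature, fluorescence.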

[8] = qHTS assay to identify small molecule agonists of the progesterone receptor (PR) signaling pathway - cell viability counter screen (AID 1346799; calls by dose curve; note: nearly all actives have a fitted effect of over 45% in size)
In short: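 Using the same plates as the PR reporter screen, HEK293T PR-UAS-bla cells received compounds for 16 hr at 37C and were then lysed with CellTiter-Glo; luminescence was read 30 min later at room temperature.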

[9] = qHTS assay to identify small molecule antagonists of the TGF-beta/Smad signaling pathway - cell viability counter screen (AID 1346824); note: nearly all actives have a fitted effect of over 50% in size
In short: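 SBE-bla HEK 293T cells, incubated overnight, then compound plus 0.25 ng/mL TGF-beta1 (stock added) for 5 hr at 37 C. Viability was read in the same wells by CellTiter-Glo luminescence after 30 min at room temperature.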

[10] = qHTS assay to identify small molecule agonists of the TGF-beta/Smad signaling pathway - cell viability counter screen (AID 1346829); note: top concentration of the series differs between compounds; nearly all actives have a fitted effect of over 45% in size
In short: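 SBE-bla HEK 293T cells plated overnight, compound exposure 5 hr at 37 C. Viability read in the same wells by CellTiter-Glo luminescence after 30 min at room temperature, following the beta-lactamase read.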

[11] = qHTS assay to identify small molecule agonists of the TGF-beta/Smad signaling pathway (AID 1346859; active = well fitted activation curve with a large enough effect in the signal ratio in the repeat runs, not every such curve was filed as active; the % refers to the signal ratio; note: series mostly up to about 77 µM)
In short: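 Beta-lactamase reporter activity downstream of Smad binding elements was measured in stably transfected HEK 293T cells; compounds were incubated for 5 hr, substrate for 2 hr at room temperature.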

[12] = biological target: Thyrotropin-releasing hormone receptor (Homo sapiens) (UniProt P34981); assay: qHTS assay to identify small molecule antagonists of the thyrotropin-releasing hormone receptor (TRHR) signaling pathway (AID 1346877; active = well fitted inhibition curve with a large enough effect in the repeat runs, not every such curve was filed as active; note: series mostly up to about 51 µM)
In short: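 Human TRHR in HEK293 cells; inhibition of the intracellular calcium rise triggered by 1 nM TRH was followed by fluorescence over 3 min. Compounds were run at 15 concentrations, three replicates each.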

[13] = biological target: Thyrotropin-releasing hormone receptor (Homo sapiens) (UniProt P34981); assay: qHTS assay to identify small molecule agonists of the thyrotropin-releasing hormone receptor (TRHR) signaling pathway (AID 1346891; calls by dose curve;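 note: HEK293 cells expressing TRHR with calcium dye readout; series mostly up to about 58 µM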)
In short: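 Overnight-plated (18 h, 37 °C, 5% CO2) TRHR-Hek293 cells; 2 h calcium dye at 37 °C; compound in DMSO; 3-min kinetic fluorescence read.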

[14] = Human pregnane X receptor (PXR) small molecule agonists, qHTS cell viability counter screen (AID 1346977); note: nearly all actives have a fitted effect of over 50% in size
In short: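 After a 5hr pre-incubation, PXR-Luc HepG2 cells received compounds plus positive control in DMSO and were kept 24hr at 37C. Cell viability was quantified by fluorescence from CellTiter-Fluor added for the final hour.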

[15] = Caspase-3/7 induction in HepG2 cells by small molecules, qHTS assay (AID 1346978); note: nearly all actives have a fitted effect of over 15% in size
In short: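 Wild-type HepG2 cells, 2,000/well, settled 5 hr at 37 C and 5% CO2, then compound-treated for 17 hr; caspase-3/7 activity read by luminescent Caspase-Glo 3/7 after 30 min at room temperature.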

[16] = Caspase-3/7 induction in CHO-K1 cells by small molecules, qHTS cell viability counter screen (AID 1346979); note: nearly all actives have a fitted effect of over 35% in size
In short: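 Multiplexed with Caspase-Glo 3/7 in CHO-K1 cells, this counter screen added CellTiter-Fluor after 16hr of compound exposure and recorded fluorescence 1hr later.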

[17] = Caspase-3/7 induction in CHO-K1 cells by small molecules, qHTS assay (AID 1346980); note: nearly all actives have a fitted effect of over 15% in size
In short: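 Wild-type CHO-K1 cells exposed to compounds for 17hr at 37 C, 5% CO2. Caspase-3/7 activity then measured by Caspase-Glo 3/7 luminescence after 30min at room temperature.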

[18] = Caspase-3/7 induction in HepG2 cells by small molecules, qHTS cell viability counter screen (AID 1346981); note: series mostly up to about 92 µM; nearly all actives have a fitted effect of over 30% in size
In short: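 The parent HepG2 line is plated at 2,000 cells per well and rested 5 hr before compound pinning from DMSO stocks. Following a 16-hr treatment at 37 C, a fluorogenic live-cell substrate (CellTiter-Fluor) reports viability after 1 hr.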

[19] = biological target: Nuclear receptor subfamily 1 group I member 2 (Homo sapiens) (UniProt O75469); assay: Human pregnane X receptor (PXR) small molecule agonists, qHTS assay (AID 1346982); note: nearly all actives have a fitted effect of over 35% in size
In short: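 After plating in 5% charcoal-stripped FBS and a 5 hr rest, PXR-Luc HepG2 cells received compounds in DMSO. Following 24 hr at 37 C, ONE-Glo was added and light output read.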

[20] = qHTS assay to identify small molecule antagonists of the progesterone receptor (PR) signaling pathway - cell viability counter screen (AID 1346798); note: series mostly up to about 92 µM; nearly all actives have a fitted effect of over 50% in size
In short: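 Measures cytotoxicity in parallel with the PR antagonist reporter read: HEK293T PR-UAS-bla cells get compound and R5020 for 16 hr, and remaining viable cells are quantified by CellTiter-Glo luminescence.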

Measured: Potency

Sequence of Thyrotropin receptor (Homo sapiens) (P16473 whole entry, looked up): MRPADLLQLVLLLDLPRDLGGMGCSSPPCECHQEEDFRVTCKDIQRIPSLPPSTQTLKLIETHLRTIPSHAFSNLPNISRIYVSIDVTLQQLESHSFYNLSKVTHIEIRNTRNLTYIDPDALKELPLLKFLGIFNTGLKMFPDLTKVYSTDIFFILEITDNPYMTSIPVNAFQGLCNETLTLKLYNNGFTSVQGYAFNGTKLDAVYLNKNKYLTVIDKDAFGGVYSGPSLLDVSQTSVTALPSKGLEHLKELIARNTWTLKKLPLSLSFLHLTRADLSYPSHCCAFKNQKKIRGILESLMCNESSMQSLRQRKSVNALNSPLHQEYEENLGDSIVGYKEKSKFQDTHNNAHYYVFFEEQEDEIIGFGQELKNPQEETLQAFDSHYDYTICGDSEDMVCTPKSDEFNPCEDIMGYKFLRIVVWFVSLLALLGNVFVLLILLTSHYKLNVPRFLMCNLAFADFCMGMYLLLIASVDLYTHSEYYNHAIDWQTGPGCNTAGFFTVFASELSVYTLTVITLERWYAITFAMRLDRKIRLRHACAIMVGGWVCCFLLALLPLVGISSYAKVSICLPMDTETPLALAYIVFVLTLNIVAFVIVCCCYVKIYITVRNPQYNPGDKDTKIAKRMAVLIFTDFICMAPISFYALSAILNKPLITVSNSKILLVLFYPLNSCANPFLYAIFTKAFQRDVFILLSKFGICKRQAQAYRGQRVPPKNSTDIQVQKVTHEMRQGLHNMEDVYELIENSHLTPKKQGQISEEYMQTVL
Sequence of Nuclear receptor subfamily 1 group I member 2 (Homo sapiens) (O75469 whole entry, looked up): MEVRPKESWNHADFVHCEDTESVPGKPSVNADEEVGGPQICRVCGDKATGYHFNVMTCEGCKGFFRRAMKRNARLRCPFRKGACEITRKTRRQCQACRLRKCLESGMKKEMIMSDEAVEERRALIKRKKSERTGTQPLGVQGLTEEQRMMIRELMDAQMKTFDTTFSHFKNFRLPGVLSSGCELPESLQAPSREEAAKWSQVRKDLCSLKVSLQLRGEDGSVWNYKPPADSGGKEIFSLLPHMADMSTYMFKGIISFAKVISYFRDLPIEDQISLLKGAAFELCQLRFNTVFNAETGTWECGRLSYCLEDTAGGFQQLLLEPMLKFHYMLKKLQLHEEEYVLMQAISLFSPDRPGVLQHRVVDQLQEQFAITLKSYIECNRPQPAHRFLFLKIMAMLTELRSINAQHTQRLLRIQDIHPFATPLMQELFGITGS
Sequence of Thyrotropin-releasing hormone receptor (Homo sapiens) (P34981 whole entry, looked up): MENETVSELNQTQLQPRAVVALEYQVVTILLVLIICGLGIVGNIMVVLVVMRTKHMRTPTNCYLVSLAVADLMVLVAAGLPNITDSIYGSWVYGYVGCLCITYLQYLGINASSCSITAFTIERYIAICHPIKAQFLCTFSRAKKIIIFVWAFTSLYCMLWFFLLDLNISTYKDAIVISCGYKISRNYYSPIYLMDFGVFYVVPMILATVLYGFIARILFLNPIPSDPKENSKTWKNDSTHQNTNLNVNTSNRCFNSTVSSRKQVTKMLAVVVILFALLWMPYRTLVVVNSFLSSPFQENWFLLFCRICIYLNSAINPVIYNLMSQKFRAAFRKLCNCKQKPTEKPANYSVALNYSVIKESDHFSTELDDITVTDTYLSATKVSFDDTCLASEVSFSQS
Sequence of Progesterone receptor (Homo sapiens) (P06401 whole entry, looked up): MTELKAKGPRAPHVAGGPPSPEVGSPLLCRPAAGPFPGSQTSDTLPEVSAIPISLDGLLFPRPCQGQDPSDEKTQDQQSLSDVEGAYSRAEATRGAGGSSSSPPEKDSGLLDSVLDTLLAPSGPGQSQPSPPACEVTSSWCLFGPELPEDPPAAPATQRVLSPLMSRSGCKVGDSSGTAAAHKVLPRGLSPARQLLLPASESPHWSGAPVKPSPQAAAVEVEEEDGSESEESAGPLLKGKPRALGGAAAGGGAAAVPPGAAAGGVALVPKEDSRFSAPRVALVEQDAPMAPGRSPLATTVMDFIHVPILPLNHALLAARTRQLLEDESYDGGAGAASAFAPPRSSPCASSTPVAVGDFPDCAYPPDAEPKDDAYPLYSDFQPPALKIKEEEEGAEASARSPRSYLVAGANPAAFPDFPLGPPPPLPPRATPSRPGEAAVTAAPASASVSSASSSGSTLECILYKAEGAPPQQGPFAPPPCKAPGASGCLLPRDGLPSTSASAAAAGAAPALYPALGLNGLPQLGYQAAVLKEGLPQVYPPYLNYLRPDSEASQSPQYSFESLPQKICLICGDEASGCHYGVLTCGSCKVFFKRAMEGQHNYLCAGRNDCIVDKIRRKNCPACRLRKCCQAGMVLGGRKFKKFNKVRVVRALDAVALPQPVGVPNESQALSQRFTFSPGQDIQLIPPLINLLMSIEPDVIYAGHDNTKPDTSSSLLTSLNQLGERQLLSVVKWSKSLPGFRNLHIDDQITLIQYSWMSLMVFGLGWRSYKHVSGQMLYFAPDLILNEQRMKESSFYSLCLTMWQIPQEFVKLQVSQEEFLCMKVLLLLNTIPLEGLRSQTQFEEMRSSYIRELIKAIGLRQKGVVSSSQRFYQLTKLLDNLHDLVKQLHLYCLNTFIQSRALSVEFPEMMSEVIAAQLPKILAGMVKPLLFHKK
Sequence of Estrogen receptor (Homo sapiens) (P03372 whole entry, looked up): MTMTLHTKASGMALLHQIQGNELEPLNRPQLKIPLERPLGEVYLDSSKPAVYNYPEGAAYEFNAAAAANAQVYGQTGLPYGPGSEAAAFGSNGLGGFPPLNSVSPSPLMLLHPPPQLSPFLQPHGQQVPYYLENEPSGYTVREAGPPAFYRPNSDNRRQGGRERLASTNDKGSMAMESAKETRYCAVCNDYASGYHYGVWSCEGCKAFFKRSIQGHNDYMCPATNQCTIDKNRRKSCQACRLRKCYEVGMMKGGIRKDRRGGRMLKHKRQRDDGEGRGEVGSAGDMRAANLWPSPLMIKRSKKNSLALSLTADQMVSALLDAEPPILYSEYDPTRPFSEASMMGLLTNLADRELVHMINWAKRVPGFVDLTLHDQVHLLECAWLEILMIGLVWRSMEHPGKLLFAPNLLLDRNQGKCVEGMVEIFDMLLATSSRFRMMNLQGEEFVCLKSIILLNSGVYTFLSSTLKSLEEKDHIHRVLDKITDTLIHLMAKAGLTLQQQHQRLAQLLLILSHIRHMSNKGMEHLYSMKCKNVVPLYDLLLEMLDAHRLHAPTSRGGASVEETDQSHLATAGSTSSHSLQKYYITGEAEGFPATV

CCCOC(=O)CCCCC(=O)OCCC
not listed: [20]
inactive: all other assays above

CC(C)CCCCCCOC(=O)C1CCCCC1C(=O)OCCCCCCC(C)C (centres undefined)
not listed: [14] | [19]
inactive: all other assays above

Cc1nc(C)nc(N2C[C@@H](C)N(c3ccnc([C@@H](C)O)n3)[C@@H](C)C2)n1
not listed: [7] | [12] | [13]
inactive: all other assays above

CO[Si](CCCS)(OC)OC
not listed: [8] | [12] | [13] | [17]
inactive: all other assays above

CCOC(=O)CCCCCCCCC(=O)OCC
not listed: [10] | [17] | [20]
inactive: all other assays above

CC(=O)OC(C(=O)c1ccccc1)c1ccccc1 (centres undefined)
not listed: [12] | [13] | [19]
inactive: all other assays above

Cc1cccc(Nc2ccncc2S(=O)(=O)NC(=O)NC(C)C)c1
not listed: [12] | [13] | [14] | [16] | [19]
inactive: all other assays above

From PubChem BioAssay (Tox21)
